Test results as given in PubChem BioAssay (NCI).
Compounds without any hit were thinned out: in the full panel of roughly 83,000, 20% have a hit.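 Method: cells in 96-well plates; compound added at one concentration; 48 h incubation; percent growth measured; values under 10 scored active.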 Unmarked numbers belong to inactive results.

test system: IGROV1 ovarian; assay: NCI-60 one-dose screen, 48 h (100 = growth as untreated, 0 = no growth, -100 = all killed); conditions: 1 µM

SMILES | growth
CC/C(=C(\c1ccc(O)cc1)c1ccc(OCCN(C)C(=O)COCCNC(=O)Cc2ccc3c(c2)CN([C@@H]2CCC(=O)NC2=O)C3=O)cc1)c1ccccc1 | 38.5%
CC/C(=C(\c1ccc(O)cc1)c1ccc(OCCN(C)C(=O)CCOCCNC(=O)c2ccc3c(c2)CN([C@@H]2CCC(=O)NC2=O)C3=O)cc1)c1ccccc1 | 70.4%
CC/C(=C(/c1ccc(O)cc1)c1ccc(OCCN(C)C(=O)CCOCCNC(=O)Cc2ccc3c(c2)CN([C@@H]2CCC(=O)NC2=O)C3=O)cc1)c1ccccc1 | 57.5%
CC/C(=C(/c1ccc(O)cc1)c1ccc(OCCN(C)C(=O)COCCOCCNC(=O)c2ccc3c(c2)CN([C@@H]2CCC(=O)NC2=O)C3=O)cc1)c1ccccc1 | 63.1%
CC/C(=C(\c1ccc(O)cc1)c1ccc(OCCNC)cc1)c1ccccc1 | 101%
CC/C(=C(/c1ccc(O)cc1)c1ccc(OCCN(C)C(=O)COCCOCCNC(=O)Cc2ccc3c(c2)CN([C@@H]2CCC(=O)NC2=O)C3=O)cc1)c1ccccc1 | 50%
